# Inconclusive results are not listed. Entries that show only a call come without a potency. Activity calls are given as the source filed them. Unless noted, calls come from the whole dose curve; as a rule, active = well fitted curve in the direction sought with a large enough effect; inconclusive = small, poorly fitted or top-dose-only effect, or another doubt; inactive = no such curve, though single readings can be large; an effect the other way counts as inactive or inconclusive.
# Key:
# [1] = target: Estrogen receptor (Homo sapiens) (UniProt P03372); assay: qHTS assay for small molecule agonists of estrogen receptor alpha signaling (AID 588514; calls by dose curve; note: nearly all actives have a fitted effect of over 70% in size)
# Outline: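 ER-alpha-UAS-bla GripTite HEK293 cells, 5000/well in 2% charcoal/dextran-stripped FBS medium, treated with compound titrations 18 h at 37 C. CCF4 beta-lactamase read by fluorescence after 2 h RT; normalised to 20 nM 17-beta-estradiol (100%) and DMSO (0%), Hill fit for EC50 and efficacy.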
# [2] = target: Peroxisome proliferator-activated receptor gamma (Homo sapiens) (UniProt P37231); assay: qHTS assay for small molecule agonists of peroxisome proliferator-activated receptor gamma signaling (AID 588536; active = well fitted curve in the direction sought with a large enough effect in the signal ratio, with a control signal flat, not every such curve was filed as active; the % refers to the signal ratio)
# Outline: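 PPAR-gamma-UAS-bla HEK293 cells in medium with 1% charcoal/dextran-treated FBS were exposed to compounds for 16 h at 37 C. Beta-lactamase activity was read with CCF4 substrate (405 nm excitation, 460/530 nm emission).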
# [3] = target: Peroxisome proliferator-activated receptor gamma (Homo sapiens) (UniProt P37231); assay: qHTS assay for small molecule antagonists of peroxisome proliferator-activated receptor gamma signaling (AID 588537; active = well fitted inhibition curve with a large enough effect in the signal ratio, with a control signal flat, not every such curve was filed as active; the % refers to the signal ratio;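 note: reporter cells co-stimulated with 50 nM rosiglitazone agonist during compound treatment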)
# Outline: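 PPARγ-UAS-bla HEK293 cells (3000/well) in 1% charcoal/dextran-stripped FBS are treated with compound, then stimulated with 50 nM rosiglitazone for 16 h at 37 °C. Read-out is CCF4 β-lactamase fluorescence after 2 h at RT. IC50 comes from Hill fits normalised to rosiglitazone and DMSO.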
# [4] = target: Vitamin D3 receptor (Homo sapiens) (UniProt P11473); assay: qHTS assay for small molecule antagonists of vitamin D receptor signaling (AID 588541; calls by dose curve;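 note: receptor activated by calcitriol during compound treatment; series mostly up to about 77 µM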)
# Outline: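 VDR-UAS-bla HEK293T cells in 2% charcoal-stripped FBS were stimulated with 1-alpha,25-dihydroxyvitamin D3 (3 nM final) plus compound for 16 h at 37 C. The beta-lactamase CCF4 readout was normalized to 50 nM agonist and DMSO, and Hill fits gave IC50.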
# [5] = target: Vitamin D3 receptor (Homo sapiens) (UniProt P11473); assay: qHTS assay for small molecule agonists of vitamin D receptor signaling (AID 588543; calls by dose curve)
# Outline: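 Agonist-mode beta-lactamase reporter: HEK293T VDR-UAS-bla cells in charcoal-stripped 2% FBS, compound series 16 h 37 C, CCF4 2 h RT. EC50 from Hill fit, scaled against DMSO and 50 nM calcitriol control.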
# [6] = qHTS assay for small molecule agonists of retinoid X receptor alpha signaling (AID 588544; calls by dose curve); conditions: HEK293T RXRa-UAS-bla, beta-lactamase reporter, 18 h; 530 nm emission
# [7] = target: Retinoic acid receptor RXR-alpha (Homo sapiens) (UniProt P19793); assay: as above
# [8] = qHTS assay for small molecule antagonists of retinoid X receptor alpha signaling (AID 588546; active = well fitted inhibition curve with a large enough effect in the signal ratio, with a control signal flat, not every such curve was filed as active; the % refers to the signal ratio;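 note: cells stimulated with 9-cis-retinoic acid as agonist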); conditions: HEK293T RXRa-UAS-bla, beta-lactamase ratio, antagonist mode; measured here: W530 green channel, cytotoxicity proxy
# Outline: (§1)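 Beta-lactamase reporter inhibition, read as CCF4 fluorescence ratio (ex 405, em 460/530 nm) after 2 h at RT. HEK293T UAS-bla cells, 2500/well, were stimulated with 9-cis-RA at 500 or 100 nM final alongside test compound for 18 h at 37 C.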
# [9] = target: Retinoic acid receptor RXR-alpha (Homo sapiens) (UniProt P19793); assay: as above; conditions: HEK293T RXRa-UAS-bla, beta-lactamase ratio, antagonist mode
# Outline: as §1
# [10] = target: Voltage-gated inwardly rectifying potassium channel KCNH2 (Homo sapiens) (UniProt Q12809); assay: qHTS Assay for Small Molecule Inhibitors of the Human hERG Channel Activity (AID 588834);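 note: top concentration of the series differs between compounds; lower thallium flux fluorescence means stronger hERG block; nearly all actives have a fitted effect of over 50% in size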
# Outline: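 Kinetic FDSS fluorescence; U2OS + hERG BacMam (~100 virus particles/cell); FluxOR Tl+ flux; ~10 min cpd; AC50 (Hill).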
# [11] = target: Luciferin 4-monooxygenase (Photinus pyralis) (UniProt P08659); assay: Biochemical firefly luciferase enzyme assay for NPC (AID 624030);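 note: purified P. pyralis luciferase at 10 nM with luciferin and ATP substrate; series mostly up to about 59 µM; nearly all actives have a fitted effect of over 70% in size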
# Outline: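 Purified P. pyralis luciferase at 10 nM in 50 mM Tris Acetate (final), luminescence read within 5 minutes of enzyme addition to compounds. Activity normalised to PTC124 versus DMSO; concentration-response curves classed by r2, magnitude and activity.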
# [12] = S16 Schwann cell viability assay (CellTiter-Glo assay) (AID 624031);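 note: native untransfected S16 rat Schwann cells; series mostly up to about 58 µM; nearly all actives have a fitted effect of over 70% in size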
# Outline: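 Counter-screen for cytotoxicity: parental S16 rat Schwann cells lacking the PMP22 reporters, treated 24 h with compound, viability from cellular ATP by CellTiter-Glo luminescence, normalized to DMSO (0%) and no-cell wells.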
# [13] = target: Glucocorticoid receptor (Homo sapiens) (UniProt P04150); assay: qHTS assay for small molecule antagonists of glucocorticoid receptor signaling (AID 588533; active = well fitted inhibition curve with a large enough effect in the signal ratio, with a control signal flat, not every such curve was filed as active; the % refers to the signal ratio)
# Outline: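 Antagonist-mode qHTS: compound titrations added to GRE-bla HeLa cells, then dexamethasone 2 nM final; 18 h, 37 C. CCF4 FRET fluorescence normalized to dexamethasone and DMSO; IC50 from Hill fit.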
# [14] = qHTS assay for small molecule antagonists of peroxisome proliferator-activated receptor delta signaling (AID 588535); conditions: HEK293T PPARd-UAS-bla, beta-lactamase FRET ratio, 18 h; 460 nm channel;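 note: cells co-treated with a PPAR-delta agonist as stimulator during compound exposure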
# Outline: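 Antagonist-mode beta-lactamase reporter (GeneBLAzer PPAR-delta-UAS-bla) in HEK293T cells, 2% charcoal/dextran FBS, 4000 cells/well. Compound titrations, 18 h at 37 C; CCF4 ratio read, IC50 and efficacy from Hill fits.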
# [15] = target: Thyroid hormone receptor beta (Homo sapiens) (UniProt P10828); assay: qHTS assay for small molecule agonists of thyroid hormone receptor beta signaling (AID 588545; calls by dose curve)
# Outline: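 Cells (2500/well) were seeded, incubated 4 hrs at 37 C, dosed with a compound series, incubated 18 hrs, loaded with CCF4 dye for 2 hrs at RT, then read for fluorescence. Data were scaled between DMSO (0%) and 10 nM T3 (100%).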
# [16] = target: Thyroid hormone receptor beta (Homo sapiens) (UniProt P10828); assay: qHTS assay for small molecule antagonists of thyroid hormone receptor beta signaling (AID 588547; active = well fitted inhibition curve with a large enough effect in the signal ratio, with a control signal flat, not every such curve was filed as active; the % refers to the signal ratio;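 note: cells stimulated with 0.4 nM T3 agonist during compound exposure; series mostly up to about 77 µM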); conditions: TR-UAS-bla HEK293, beta-lactamase ratio, antagonist mode, 18 h
# Outline: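 TR-UAS-bla GripTite HEK293 cells in 2% charcoal/dextran FBS medium; compounds 0.59 nM to 92 uM with T3 at 0.4nM final, 18 h at 37 C. Beta-lactamase read by CCF4 fluorescence (460/530 nm); Hill fits gave IC50 and efficacy.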
# [17] = target: Bile acid receptor (Homo sapiens) (UniProt Q96RI1); assay: qHTS assay for small molecule antagonists of farnesoid X receptor signaling (AID 588526; calls by dose curve)
# Outline: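 Antagonist mode: titrated compounds tested against chenodeoxycholic acid stimulation (normalized to 50 uM CDCA and DMSO) in GeneBLAzer HEK293T cells for 16 h. Beta-lactamase read by CCF4 fluorescence; IC50 from Hill fits.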
# [18] = target: DNA dC->dU-editing enzyme APOBEC-3G (Homo sapiens) (UniProt Q9HC16); assay: qHTS for inhibitors of Vif-A3G interactions: Validation (AID 588379)
# Outline: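 HeLa cells stably expressing Vif and A3G-eYFP, 700 cells/well, incubated overnight at 37 deg C, then exposed to compound overnight at 37 deg C. Inhibition of Vif-mediated degradation read as increased yellow fluorescence (Ex 488/Em 500-530) by laser-scanning cytometry.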
# [19] = target: Androgen receptor (Homo sapiens) (UniProt P10275); assay: qHTS assay for small molecule antagonists of androgen receptor signaling (AID 588516; active = well fitted curve in the direction sought with a large enough effect in the signal ratio, with a control signal flat, not every such curve was filed as active; the % refers to the signal ratio)
# Outline: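 Antagonist mode: inhibition of R1881-stimulated (10 nM final) bla reporter in GeneBLAzer AR HEK 293 cells, 16 h at 37C, compounds titrated. IC50 and efficacy from Hill-equation fits of 405/460–530 nm FRET ratios.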
# Sequence of Estrogen receptor (Homo sapiens) (P03372 whole entry, looked up): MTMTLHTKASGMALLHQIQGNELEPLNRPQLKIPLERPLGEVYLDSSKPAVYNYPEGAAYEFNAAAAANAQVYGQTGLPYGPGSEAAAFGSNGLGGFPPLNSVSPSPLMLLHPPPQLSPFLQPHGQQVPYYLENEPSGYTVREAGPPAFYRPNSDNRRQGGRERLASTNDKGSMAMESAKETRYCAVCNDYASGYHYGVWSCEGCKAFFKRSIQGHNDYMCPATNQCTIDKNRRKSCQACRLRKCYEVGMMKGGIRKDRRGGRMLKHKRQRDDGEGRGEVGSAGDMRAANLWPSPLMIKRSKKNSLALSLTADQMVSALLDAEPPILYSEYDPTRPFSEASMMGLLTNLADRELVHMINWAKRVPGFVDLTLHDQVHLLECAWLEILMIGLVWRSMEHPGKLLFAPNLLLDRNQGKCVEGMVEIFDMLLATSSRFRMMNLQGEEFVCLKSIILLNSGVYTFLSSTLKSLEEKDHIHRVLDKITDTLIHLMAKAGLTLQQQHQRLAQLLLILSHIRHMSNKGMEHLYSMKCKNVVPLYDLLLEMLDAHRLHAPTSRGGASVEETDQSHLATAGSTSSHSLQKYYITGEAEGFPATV
# Sequence of Peroxisome proliferator-activated receptor gamma (Homo sapiens) (P37231 whole entry, looked up): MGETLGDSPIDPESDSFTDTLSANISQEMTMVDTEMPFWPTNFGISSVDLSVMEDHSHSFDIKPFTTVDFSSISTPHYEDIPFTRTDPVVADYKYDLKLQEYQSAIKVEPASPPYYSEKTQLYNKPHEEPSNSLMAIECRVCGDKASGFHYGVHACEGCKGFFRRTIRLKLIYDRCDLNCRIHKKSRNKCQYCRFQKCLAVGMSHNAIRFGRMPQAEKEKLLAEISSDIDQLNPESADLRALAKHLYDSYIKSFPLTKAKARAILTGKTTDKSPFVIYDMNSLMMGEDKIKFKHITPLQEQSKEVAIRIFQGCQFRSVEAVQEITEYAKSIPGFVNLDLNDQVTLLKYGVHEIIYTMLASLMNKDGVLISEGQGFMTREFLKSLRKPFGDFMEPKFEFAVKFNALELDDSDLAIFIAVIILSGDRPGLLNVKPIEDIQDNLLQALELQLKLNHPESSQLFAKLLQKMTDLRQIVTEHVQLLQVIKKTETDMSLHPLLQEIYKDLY
# Sequence of Voltage-gated inwardly rectifying potassium channel KCNH2 (Homo sapiens) (Q12809 whole entry, looked up): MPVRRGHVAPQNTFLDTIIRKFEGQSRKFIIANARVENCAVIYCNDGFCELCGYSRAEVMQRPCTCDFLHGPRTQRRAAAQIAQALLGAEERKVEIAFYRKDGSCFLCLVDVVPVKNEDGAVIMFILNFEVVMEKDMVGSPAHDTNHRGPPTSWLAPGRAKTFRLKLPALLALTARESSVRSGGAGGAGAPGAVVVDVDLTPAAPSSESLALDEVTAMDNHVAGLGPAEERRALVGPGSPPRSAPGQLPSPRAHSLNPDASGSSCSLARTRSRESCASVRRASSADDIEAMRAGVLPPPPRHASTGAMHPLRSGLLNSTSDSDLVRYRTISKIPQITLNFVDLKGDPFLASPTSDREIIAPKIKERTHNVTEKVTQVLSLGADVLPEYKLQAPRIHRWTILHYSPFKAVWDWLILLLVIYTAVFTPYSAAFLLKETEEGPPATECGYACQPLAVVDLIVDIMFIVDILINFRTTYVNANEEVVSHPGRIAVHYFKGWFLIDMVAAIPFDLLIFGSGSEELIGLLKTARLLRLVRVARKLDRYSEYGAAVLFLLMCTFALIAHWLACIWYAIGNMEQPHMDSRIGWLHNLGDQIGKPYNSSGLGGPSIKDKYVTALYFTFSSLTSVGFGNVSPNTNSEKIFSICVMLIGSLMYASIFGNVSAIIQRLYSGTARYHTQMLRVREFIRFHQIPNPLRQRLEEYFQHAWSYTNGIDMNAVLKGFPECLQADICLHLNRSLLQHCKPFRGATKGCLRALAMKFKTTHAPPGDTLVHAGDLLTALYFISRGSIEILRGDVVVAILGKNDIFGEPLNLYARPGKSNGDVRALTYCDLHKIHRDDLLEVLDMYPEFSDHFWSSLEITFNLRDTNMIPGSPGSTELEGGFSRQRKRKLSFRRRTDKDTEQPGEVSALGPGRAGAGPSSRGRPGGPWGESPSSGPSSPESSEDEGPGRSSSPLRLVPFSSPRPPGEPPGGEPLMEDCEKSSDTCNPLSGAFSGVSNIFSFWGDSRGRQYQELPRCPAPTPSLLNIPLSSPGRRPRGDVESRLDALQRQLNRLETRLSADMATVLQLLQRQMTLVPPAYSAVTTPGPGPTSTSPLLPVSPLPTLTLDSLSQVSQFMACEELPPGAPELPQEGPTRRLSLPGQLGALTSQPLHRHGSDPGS
# Sequence of Luciferin 4-monooxygenase (Photinus pyralis) (P08659 whole entry, looked up): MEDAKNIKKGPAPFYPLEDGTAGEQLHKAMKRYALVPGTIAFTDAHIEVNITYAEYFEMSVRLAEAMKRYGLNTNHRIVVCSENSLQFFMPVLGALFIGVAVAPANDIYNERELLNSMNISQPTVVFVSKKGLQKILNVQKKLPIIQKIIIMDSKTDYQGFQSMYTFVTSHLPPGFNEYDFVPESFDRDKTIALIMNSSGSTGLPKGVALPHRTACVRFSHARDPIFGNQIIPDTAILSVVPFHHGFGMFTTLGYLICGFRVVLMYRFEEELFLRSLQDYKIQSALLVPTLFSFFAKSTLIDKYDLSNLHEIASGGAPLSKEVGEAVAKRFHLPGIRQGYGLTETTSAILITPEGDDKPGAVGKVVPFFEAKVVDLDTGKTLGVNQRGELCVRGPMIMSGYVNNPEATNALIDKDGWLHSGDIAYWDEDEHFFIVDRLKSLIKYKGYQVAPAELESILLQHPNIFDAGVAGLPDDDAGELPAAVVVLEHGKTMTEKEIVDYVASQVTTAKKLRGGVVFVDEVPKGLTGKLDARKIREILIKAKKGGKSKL
# Sequence of Vitamin D3 receptor (Homo sapiens) (P11473 whole entry, looked up): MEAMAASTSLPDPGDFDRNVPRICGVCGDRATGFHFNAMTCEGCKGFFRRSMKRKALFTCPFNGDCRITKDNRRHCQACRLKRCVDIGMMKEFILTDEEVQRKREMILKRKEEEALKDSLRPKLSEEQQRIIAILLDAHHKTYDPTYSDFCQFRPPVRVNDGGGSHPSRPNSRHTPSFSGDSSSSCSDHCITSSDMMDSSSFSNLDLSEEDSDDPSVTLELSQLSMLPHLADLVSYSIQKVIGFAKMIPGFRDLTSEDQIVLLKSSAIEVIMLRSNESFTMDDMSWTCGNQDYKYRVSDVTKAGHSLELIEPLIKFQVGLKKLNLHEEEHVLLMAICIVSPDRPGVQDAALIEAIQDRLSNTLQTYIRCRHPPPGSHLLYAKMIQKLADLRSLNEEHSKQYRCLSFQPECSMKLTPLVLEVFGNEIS
# Sequence of Retinoic acid receptor RXR-alpha (Homo sapiens) (P19793 whole entry, looked up): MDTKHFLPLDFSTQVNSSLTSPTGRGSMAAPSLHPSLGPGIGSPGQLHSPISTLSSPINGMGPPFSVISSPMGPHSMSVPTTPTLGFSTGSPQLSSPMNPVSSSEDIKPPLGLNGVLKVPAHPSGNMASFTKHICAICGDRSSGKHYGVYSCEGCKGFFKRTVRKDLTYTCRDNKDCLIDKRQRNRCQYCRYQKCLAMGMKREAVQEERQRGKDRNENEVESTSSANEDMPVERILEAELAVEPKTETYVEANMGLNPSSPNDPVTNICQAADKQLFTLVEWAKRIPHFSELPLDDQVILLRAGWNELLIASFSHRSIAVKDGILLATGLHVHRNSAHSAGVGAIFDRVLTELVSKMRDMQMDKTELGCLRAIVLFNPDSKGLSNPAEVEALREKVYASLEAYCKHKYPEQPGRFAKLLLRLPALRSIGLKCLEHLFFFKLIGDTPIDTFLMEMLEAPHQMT
# Sequence of Thyroid hormone receptor beta (Homo sapiens) (P10828 whole entry, looked up): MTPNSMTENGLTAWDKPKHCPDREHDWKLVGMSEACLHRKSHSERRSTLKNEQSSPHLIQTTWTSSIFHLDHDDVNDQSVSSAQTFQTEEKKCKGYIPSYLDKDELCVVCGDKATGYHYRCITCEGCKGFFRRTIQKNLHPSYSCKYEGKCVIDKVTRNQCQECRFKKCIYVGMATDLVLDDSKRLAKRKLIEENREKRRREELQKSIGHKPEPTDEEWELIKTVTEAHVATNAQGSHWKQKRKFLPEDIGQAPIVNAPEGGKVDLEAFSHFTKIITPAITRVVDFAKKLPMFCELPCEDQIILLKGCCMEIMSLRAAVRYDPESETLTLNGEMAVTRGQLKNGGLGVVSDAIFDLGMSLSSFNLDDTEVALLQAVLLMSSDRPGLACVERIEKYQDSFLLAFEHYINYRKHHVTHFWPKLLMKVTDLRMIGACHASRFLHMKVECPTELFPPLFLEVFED
# Sequence of Glucocorticoid receptor (Homo sapiens) (P04150 whole entry, looked up): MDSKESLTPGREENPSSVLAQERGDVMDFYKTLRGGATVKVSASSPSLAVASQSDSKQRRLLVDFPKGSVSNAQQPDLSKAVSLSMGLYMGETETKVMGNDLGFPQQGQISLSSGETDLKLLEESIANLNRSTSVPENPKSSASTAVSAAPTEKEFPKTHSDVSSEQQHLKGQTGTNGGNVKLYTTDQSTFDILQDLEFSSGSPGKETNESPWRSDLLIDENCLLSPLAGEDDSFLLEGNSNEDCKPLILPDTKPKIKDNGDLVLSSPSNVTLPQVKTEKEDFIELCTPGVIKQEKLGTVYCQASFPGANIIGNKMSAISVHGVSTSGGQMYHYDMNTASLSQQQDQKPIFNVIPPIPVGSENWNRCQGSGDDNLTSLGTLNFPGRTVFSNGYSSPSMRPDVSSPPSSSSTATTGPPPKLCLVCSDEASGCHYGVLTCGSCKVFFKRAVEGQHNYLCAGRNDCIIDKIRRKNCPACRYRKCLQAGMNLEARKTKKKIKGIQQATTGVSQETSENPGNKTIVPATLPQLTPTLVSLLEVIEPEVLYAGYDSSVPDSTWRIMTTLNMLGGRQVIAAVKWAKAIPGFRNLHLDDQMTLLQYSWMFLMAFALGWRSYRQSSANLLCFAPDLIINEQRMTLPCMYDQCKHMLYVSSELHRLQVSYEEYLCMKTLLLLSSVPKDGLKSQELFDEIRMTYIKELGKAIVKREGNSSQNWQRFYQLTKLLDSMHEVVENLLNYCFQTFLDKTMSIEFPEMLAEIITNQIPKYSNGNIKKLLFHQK
smiles,measurement,setting,value
CC[N+](CC)(CC(=O)Nc1c(C)cccc1C)Cc1ccccc1,outcome,[1],inactive
same,outcome,[2],inactive
same,outcome,[3],inactive
same,outcome,[4],inactive
same,outcome,[5],inactive
same,max response,[6],-1.28%
same,outcome,[7],inactive
same,max response,[8],-13%
same,max response,[9],-2.97% (inactive)
same,Potency,[10],inactive
same,Potency,[11],inactive
same,outcome,[12],inactive
Cc1cc(O)cc(C)c1Cl,outcome,[13],inactive
same,max response,[14],24.1%
same,outcome,[2],inactive
same,outcome,[3],inactive
same,max response,[6],-3.04%
same,outcome,[7],inactive
same,outcome,[15],inactive
same,max response,[8],-7.57%
same,max response,[9],1.2% (inactive)
same,activity change % (negative = inhibition),[16],6.71% (inactive)
same,Potency,[10],inactive
same,Potency,[11],inactive
O=C(OOC(=O)c1ccccc1)c1ccccc1,outcome,[1],inactive
same,outcome,[13],inactive
same,outcome,[2],inactive
same,outcome,[3],inactive
same,max response,[6],-15.8%
same,outcome,[7],inactive
same,outcome,[15],inactive
same,max response,[8],-16.7%
same,max response,[9],10.6% (inactive)
same,Potency,[10],inactive
same,Potency,[11],inactive
CCCCCCCC(=O)OCC(COC(=O)CCCCCCC)OC(=O)CCCCCCC,outcome,[1],inactive
same,outcome,[17],inactive
same,outcome,[13],inactive
same,max response,[14],17.8%
same,outcome,[2],inactive
same,outcome,[4],inactive
same,outcome,[5],inactive
same,max response,[6],-2.18%
same,outcome,[7],inactive
same,outcome,[15],inactive
same,max response,[8],-12.4%
same,max response,[9],4.61% (inactive)
same,activity change % (negative = inhibition),[16],-4.42% (inactive)
same,Potency,[10],inactive
same,Potency,[11],inactive
CN(C(=O)c1c(O)c2ccccc2n(C)c1=O)c1ccccc1,outcome,[18],inactive
same,Potency,[11],inactive
same,outcome,[12],inactive
CC1CC(OC(=O)c2ccccc2O)CC(C)(C)C1 (stereo unspecified),outcome,[13],inactive
same,max response,[14],23.9%
same,outcome,[2],inactive
same,outcome,[15],inactive
same,max response,[8],-9.52%
same,max response,[9],14.2% (inactive)
same,activity change % (negative = inhibition),[16],-8.08% (inactive)
same,Potency,[11],inactive
same,outcome,[12],inactive
Cc1c(C(=O)NCCO)[n+](=O)c2ccccc2n1[O-],outcome,[19],inactive
same,outcome,[13],inactive
same,max response,[14],-20%
same,outcome,[2],inactive
same,outcome,[4],inactive
same,max response,[6],-9.58%
same,outcome,[7],inactive
same,outcome,[15],inactive
same,max response,[8],-9.28%
same,max response,[9],-2.52% (inactive)
same,activity change % (negative = inhibition),[16],-3.26% (inactive)
same,Potency,[10],inactive
same,Potency,[11],inactive
same,outcome,[12],inactive
CC(=O)NS(=O)(=O)c1ccc(N)cc1,outcome,[1],inactive
same,outcome,[13],inactive
same,max response,[14],26.9%
same,outcome,[4],inactive
same,outcome,[5],inactive
same,max response,[6],-19.7%
same,outcome,[7],inactive
same,outcome,[15],inactive
same,max response,[8],-14.4%
same,max response,[9],16.1% (inactive)
same,activity change % (negative = inhibition),[16],-0.298% (inactive)
same,Potency,[11],inactive
same,outcome,[12],inactive
C/C(=C(\CCO)SS/C(CCO)=C(\C)N(C=O)Cc1cnc(C)nc1N)N(C=O)Cc1cnc(C)nc1N,Potency,[10],inactive
CCN[C@H]1CN(CCCOC)S(=O)(=O)c2sc(S(N)(=O)=O)cc21,Potency,[10],inactive
OCCN1C[C@H](O)[C@@H](O)[C@H](O)[C@H]1CO,Potency,[10],inactive
O=C(O)C(S)C(S)C(=O)O (stereo unspecified),Potency,[10],inactive
CCCCCOC(=O)Nc1nc(=O)n([C@@H]2O[C@H](C)[C@@H](O)[C@H]2O)cc1F,Potency,[10],inactive
O=C1c2ccccc2C(=O)C1c1ccc(Br)cc1,Potency,[10],inactive
CC[C@H](C)[C@H](N)C(=O)O,Potency,[10],inactive
CCOC(=O)[C@H](CCc1ccccc1)N[C@@H](C)C(=O)N1Cc2cc(OC)c(OC)cc2C[C@H]1C(=O)O,Potency,[10],inactive
O=c1[nH]c(=O)n([C@H]2C[C@H](O)[C@@H](CO)O2)cc1I,Potency,[10],inactive
CC(=O)N(CC(O)CN(C(C)=O)c1c(I)c(C(=O)NCC(O)CO)c(I)c(C(=O)NCC(O)CO)c1I)c1c(I)c(C(=O)NCC(O)CO)c(I)c(C(=O)NCC(O)CO)c1I (stereo unspecified),Potency,[10],inactive
C=CCNC(N)=S,max response,[14],13.5%
same,outcome,[2],inactive
same,outcome,[4],inactive
same,outcome,[5],inactive
same,max response,[6],14.7%
same,outcome,[7],inactive
same,outcome,[15],inactive
same,max response,[8],-1.13%
same,max response,[9],-16.9% (inactive)
same,activity change % (negative = inhibition),[16],-17.1% (inactive)
same,Potency,[10],inactive
same,Potency,[11],inactive

# Source: PubChem BioAssay (NCATS)
